A selection: hits, their analogues and other compounds. The true share with any hit is near 2.5%.
Mot1-301 SUMO – yeast Mot1-301 growth rescue at high temperature, primary screen, SUMOylation pathway inhibitor project, S. cerevisiae, ATP luminescence, 38.5C. S. cerevisiae Mot1-301 growth rescue; percent above DMSO median, 100 means doubled. growth rescue, % at 18.8 µM. actives 1% (n = 320,000). AID 2716, 2010;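 active means every valid replicate shows activation above 250% relative to neutral control wells; inactive means the rest, any valid replicate at or below 250%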;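 further: OY570 slx delta 5 strain wells were the positive control but not used for scaling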
ATG4B inhibitor – ATG4B protease inhibitors, primary screen, biochemical, fluorescence, uHTS; Cysteine protease ATG4B (Homo sapiens), Q9Y4P1; ATG4B cleavage of LC3-PLA2, NBD-HPC fluorescence, 1 h; inhibition, % at 8.33 µM; actives 0.51% (n = 340,000); AID 504462, 2011; in the data active means inhibition above about 40%
Target sequence (Q9Y4P1 whole entry, looked up): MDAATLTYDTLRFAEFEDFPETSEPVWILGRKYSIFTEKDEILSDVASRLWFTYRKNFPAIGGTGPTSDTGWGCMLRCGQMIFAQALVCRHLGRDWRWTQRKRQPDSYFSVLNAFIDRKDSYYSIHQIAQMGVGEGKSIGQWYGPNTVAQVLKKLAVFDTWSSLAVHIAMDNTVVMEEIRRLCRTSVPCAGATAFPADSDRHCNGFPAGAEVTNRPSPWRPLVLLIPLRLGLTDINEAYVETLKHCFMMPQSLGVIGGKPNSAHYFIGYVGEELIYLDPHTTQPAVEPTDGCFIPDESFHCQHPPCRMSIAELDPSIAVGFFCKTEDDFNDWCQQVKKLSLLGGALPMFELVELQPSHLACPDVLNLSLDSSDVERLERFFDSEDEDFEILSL
Efflux pump mplx – inhibitors of Candida efflux pumps in yeast, primary screen, S. cerevisiae, Nile Red, multiplex | S. cerevisiae Candida pump triplex | inhibition, % at 10 µM | actives 0.44% (n = 330,000) | AID 485275, 2010;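 active means plate passing quality check with inhibition over a set limit, or well fluorescence over plate mean plus 4 SD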;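 further: Nile Red retained in pooled yeast measured as flow cytometry median fluorescence; 0% = buffer negative control and 100% = Enniatin B positive control; higher means more Nile Red kept so more efflux inhibition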
AI-2 QS mod – Vibrio harveyi AI-2 quorum sensing modulators, primary screen, JMH597 strain, luminescence/OD600 ratio. Vibrio harveyi JMH597 AI-2 luminescence/OD600 ratio, 9 h; stronger effect = lower value; strain lacks LuxN and CqsS sensors; 0 = neutral-control median. activity change, % at 7.5 µM. actives 0.4% (n = 300,000); in the data active means activity change below about -75%, passing the limit was not always enough;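 further: luminescence divided by OD600 gain over 9 h not by final OD600 alone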
V-ATPase pHluor – regulators of yeast V-ATPase proton pumping, primary screen, pHLuorin cytosolic pH fluorescence. S. cerevisiae. response, % at 10 µM. actives 0.37% (n = 350,000); in the data active means response mostly above about 7.3%, no sharp cut-off; inactive means mostly below about 5.4%; further: actives read high
The depositor's hits bear a star; ? = inconclusive; nt = not tested or not shown; + = active, no number.

SMILES	Mot1-301 SUMO	ATG4B inhibitor	Efflux pump mplx	AI-2 QS mod	V-ATPase pHluor
CC1(C)CC(=O)C=C(Nc2cccc(F)c2)C1	-9.4	1.9	-0.1	23.6	-0.6
O=C(Cn1cncn1)c1ccccc1Br	357.4*	-10.3	0.5	23.4	-0.4
O=C(Nc1ccc2ccccc2c1)c1cccc([N+](=O)[O-])c1	11.4	-1.0	0.1	20.9	-0.6
O=C(NCCOc1ccccc1)C1Nc2ccc(OC(F)(F)F)cc2C2C=CCC12 (stereo not given)	-5.3	3.5	-0.2	10.6	16.8*
Nc1ncn([C@@H]2O[C@H](CO)[C@@H](O)[C@H]2O)c(=O)n1	3.9	8.6	-0.1	-87.4*	-4.2
COc1ccc(-c2ccc3c(c2)S(=O)(=O)c2cccc(C(=O)N4CCN(C5CCCCC5)CC4)c2C3=O)cc1OC	-6.4	-13.7	0.5	nt	-0.7
Cc1c(C(=O)COC(C)(C)C)[nH]c2ccccc12	-0.4	-4.0	0.3	20.4	-0.1
O=[N+]([O-])c1cc(Cl)c2cccnc2c1O	-9.3	-6.9	-0.1	?	1.6
CC(=O)c1ccc(N2CCN(C3CCC(C(C)(C)C)CC3)CC2)cc1 (stereo not given)	256.2*	-10.8	0.0	27.2	3.5
Cc1c(C(=O)O)sc2ncn(C)c(=O)c12	2.5	-10.7	0.1	17.4	1.4
CC(=O)c1ccc(OC(C)C(=O)OCC(=O)NCCc2ccccc2)cc1 (stereo not given)	-3.6	-15.7	0.0	nt	1.3
CCOc1ccc(C(C)NC(=S)NCc2ccc(Cl)cc2)cc1 (stereo not given)	9.9	-2.9	0.1	4.4	-2.6
COc1cccc(/C=C/C(=O)OCC(=O)NCC2CCCCC2)c1OC	2.5	-1.0	-0.1	nt	5.2
O=C(Cn1c(=O)c2sccc2n(Cc2cccc([N+](=O)[O-])c2)c1=O)NCCc1ccccc1	883.7*	-6.3	0.1	-10.8	-1.4
c1ccc(-c2sc3ccccc3c2-c2ccc(OCCN3CCCC3)cc2)cc1	297.6*	4.4	-0.3	nt	-0.4
CCOCCCNC(=O)/C(C#N)=C/c1ccc(-c2ccc(S(=O)(=O)N3CCOCC3)cc2)o1	21.9	-18.4	-0.1	23.3	-0.6
COc1ccc(NC(=S)Nc2ccc(Oc3ccccc3)cc2)cc1	276.8*	4.2	-0.1	12.6	-0.7
Cc1[nH]c2ccccc2c1CCNC(=O)CCC(=O)c1ccccc1	-23.1	10.1	0.0	16.7	17.1*
CN(C)/C=C(\C=O)c1ncc(C(F)(F)F)cc1Cl	904.6*	4.1	0.1	25.4	-1.4
COc1ccc(NS(=O)(=O)c2cccc(NC(=O)CNC(C)=O)c2)cc1	-9.8	-8.3	-0.4	15.4	-2.4
Cn1c(=O)c2c(ncn2CCOC(=O)C(C)(C)Oc2ccc(Cl)cc2)n(C)c1=O	nt	nt	nt	nt	1.0
NS(=O)(=O)c1ccc(Nc2c([N+](=O)[O-])cncc2[N+](=O)[O-])cc1	3.3	3.8	-0.1	-93.4*	-1.7
Cc1ccc(C)c(OCC(=O)O/N=C(\N)c2cccnc2)c1	3.5	-6.9	0.0	-29.9	0.7
O=C(NCc1cccnc1)c1ccc([N+](=O)[O-])o1	-12.6	-4.3	0.3	-109.5*	-3.3
CC1=NN(c2nc(-c3ccc(C)cc3)cs2)C(=O)C1N=Nc1ccc(C(N)=O)cc1 (stereo not given)	440.8*	9.0	-0.1	8.9	1.4
SMILES	Mot1-301 SUMO	ATG4B inhibitor	Efflux pump mplx	AI-2 QS mod	V-ATPase pHluor
Cc1ccc(C)c(OCCCN2CCc3ccccc3C2)c1	320.5*	-2.3	0.0	18.8	0.0
O=C(CN1CCN(Cc2ccc(Cl)cc2)C1=O)NCCCN1CCN(c2ccc(F)cc2)CC1	-11.1	-7.8	-0.3	18.0	16.6*
CCOC(=O)CN1CC23C=CC(O2)C(C(=O)Nc2cc(OC)ccc2OC)C3C1=O (stereo not given)	-10.4	nt	0.9*	14.0	0.7
CC1(C)OC2OC(C3COC(=O)O3)C(OC(=O)c3ccccc3)C2O1 (stereo not given)	nt	-2.0	nt	nt	1.6
Cc1cnc(C(=O)OCc2nc3ccccc3o2)cn1	-11.7	-1.3	-0.1	nt	-2.2
Oc1c(/C=N/c2ccccn2)sc2ccccc12	+	-3.7	0.4	11.1	0.2
Cc1cc(NC(=O)CSc2nc3ccsc3c(=O)n2CCCC(=O)NCCc2ccccc2)no1	770.8*	-11.7	0.0	4.6	2.7
O=C(CSc1nnc(-c2cccs2)o1)Nc1cccc(S(=O)(=O)N2CCCCC2)c1	8.7	-0.1	-0.1	3.4	-2.4
CC(C)C(NC(=O)c1ccco1)C(=O)NCC(c1ccco1)N(C)C (stereo not given)	-4.1	1.3	0.1	11.2	16.3*
CN(CCO)c1cnccn1	580.4*	-2.4	0.5	40.5	0.1
Cc1nn(-c2ccccc2)c(N)c1C(O)(CC(=O)C(F)(F)F)C(F)(F)F (stereo not given)	333.3*	0.1	0.1	0.1	9.7
Cc1cccc(NC(=O)COC(=O)c2cccc3c2C(=O)c2ccccc2C3=O)c1C	nt	32.0	0.6	9.3	2.1
CC(=O)c1ccc(S(=O)(=O)N2CCN(C(=O)CCC3CCCC3)CC2)cc1	nt	4.2	nt	nt	11.1
Cc1ccc(-c2nnn(CC(=O)NCC3CC3)n2)o1	-10.8	-9.9	0.1	11.9	3.4
CC[C@@H](C(=O)n1nc(C)cc1C)[C@H](NS(=O)(=O)c1ccc(C)cc1)c1ccccc1	-4.4	1.8	0.1	15.9	-2.7
C=CCn1c(SCC(=O)Nc2cc(C)on2)nc2ccccc21	nt	nt	nt	nt	2.5
O=[N+]([O-])c1cc(Cl)c(O)c2ncccc12	nt	-3.5	nt	-88.1*	3.1
COC(=O)c1c(C)[nH]c(C(=O)C(C)OC(=O)c2cnc(C)cn2)c1C (stereo not given)	1.5	-11.3	0.1	nt	-3.3
COCCN1Cc2cccc(C(=O)Nc3ccc(-c4nc5ccccc5[nH]4)cc3)c2C1=O	689.2*	-16.2	-0.1	7.0	-9.5
CCCC(=O)NC(=S)Nc1cccc(C(C)=O)c1	-0.8	-12.9	0.0	-77.8*	-3.1
O=c1[nH][nH]c(-c2ccccc2O)c1C(C[N+](=O)[O-])c1ccc(Cl)cc1Cl (stereo not given)	268.6*	0.1	0.6	31.8	4.6
Cc1cc(C)c(Cn2cnc3ccccc32)c(C)c1	-34.6	-0.6	-0.3	19.0	2.0
COc1cc(C=O)ccc1Oc1nc(Nc2ccc(F)cc2F)nc(N2CCOCC2)n1	334.3*	-8.8	0.5	19.5	-1.2
